Test results published in PubChem BioAssay (EPA / NIEHS).
Inconclusive results are not listed. The source made the active and inactive calls. How the source made its calls, unless noted: active means hit-call score of the fitted dose curve at least 0.9, where 1 is the maximum; inconclusive means response in the unintended direction; inactive means score below 0.9.

Legend:
[1] = tested on: DIO1 (gene 1733); assay: CCTE_GLTED_hDIO1: CCTE's human Deiodinase 1 (DIO1) Inhibition Assay, Great Lakes Toxicology and Ecology Division (GLTED) Lab (AID 2283987);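 further: isolated human DIO1 enzyme in a cell-free setup rather than cells; enzyme activity read as free iodide liberated from substrate via Sandell-Kolthoff colorimetry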
Method in brief: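 Cell-free hDIO1 assay, triplicate plates. Absorbance of the Sandell-Kolthoff reaction reports enzyme-liberated iodide; iodinated chemicals or nitrite, iron and thiocyanate may interfere.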

[2] = CCTE_Harrill_HTTr_Viability_MCF7: CCTE's 6-hour Cell Viability Assessment for the High-Throughput Transcriptomics (HTTr) Platform, in MCF-7 cells cultured in DMEM + 10% fetal bovine serum, Harrill Lab (AID 2284010; active means hit-call score of the fitted dose curve at least 0.9, where 1 is the maximum; inactive means score below 0.9)
Method in brief: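 Propidium iodide exclusion, imaged by high-content analysis, gauged viability after a six-hour exposure across eight concentrations. Cells were MCF-7 grown in DMEM with 10% fetal bovine serum; fits run in both directions against DMSO.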

[3] = CCTE_Harrill_HTTr_CellCount_MCF7: CCTE's Cell Proliferation Assessment for the High-Throughput Transcriptomics (HTTr) Platform, Harrill Lab (AID 2284012);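 further: cells exposed to compound for six hours; intended direction is loss of nuclei count meaning fewer cells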
Method in brief: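 Cell count from high-content imaging of Hoechst-labeled nuclei serves as viability/growth readout. Chemicals were applied to MCF-7 cells in eight concentrations for six hours, with fitting in both directions relative to DMSO.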

[4] = CCTE_Harrill_HTTr_Apoptosis_MCF7: CCTE's 6-hour Apoptosis Assessment for the High-Throughput Transcriptomics (HTTr) Platform, in MCF-7 cells cultured in DMEM + 10% fetal bovine serum, Harrill Lab (AID 2284011; active means hit-call score of the fitted dose curve at least 0.9, where 1 is the maximum; inactive means score below 0.9)
Method in brief: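 Cells are dosed with test chemicals at eight concentrations and imaged 6 hours later for caspase-3/7 activity using a green fluorogenic detection reagent. Activity is fitted in both directions against DMSO controls.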

[5] = target: Nucleoli Translocation, AR (gene 367) (UniProt P10275); assay: UPITT_HCI_U2OS_AR_TIF2_Nucleoli_Antagonist: University of Pittsburgh U2OS Androgen Receptor-Transcriptional Intermediary Factor 2 (AR-TIF2) Antagonism High Content Imaging Assay for Nucleoli Translocation (AID 2283997)
Chain of Nucleoli Translocation, AR (gene 367) (P10275 whole entry, looked up): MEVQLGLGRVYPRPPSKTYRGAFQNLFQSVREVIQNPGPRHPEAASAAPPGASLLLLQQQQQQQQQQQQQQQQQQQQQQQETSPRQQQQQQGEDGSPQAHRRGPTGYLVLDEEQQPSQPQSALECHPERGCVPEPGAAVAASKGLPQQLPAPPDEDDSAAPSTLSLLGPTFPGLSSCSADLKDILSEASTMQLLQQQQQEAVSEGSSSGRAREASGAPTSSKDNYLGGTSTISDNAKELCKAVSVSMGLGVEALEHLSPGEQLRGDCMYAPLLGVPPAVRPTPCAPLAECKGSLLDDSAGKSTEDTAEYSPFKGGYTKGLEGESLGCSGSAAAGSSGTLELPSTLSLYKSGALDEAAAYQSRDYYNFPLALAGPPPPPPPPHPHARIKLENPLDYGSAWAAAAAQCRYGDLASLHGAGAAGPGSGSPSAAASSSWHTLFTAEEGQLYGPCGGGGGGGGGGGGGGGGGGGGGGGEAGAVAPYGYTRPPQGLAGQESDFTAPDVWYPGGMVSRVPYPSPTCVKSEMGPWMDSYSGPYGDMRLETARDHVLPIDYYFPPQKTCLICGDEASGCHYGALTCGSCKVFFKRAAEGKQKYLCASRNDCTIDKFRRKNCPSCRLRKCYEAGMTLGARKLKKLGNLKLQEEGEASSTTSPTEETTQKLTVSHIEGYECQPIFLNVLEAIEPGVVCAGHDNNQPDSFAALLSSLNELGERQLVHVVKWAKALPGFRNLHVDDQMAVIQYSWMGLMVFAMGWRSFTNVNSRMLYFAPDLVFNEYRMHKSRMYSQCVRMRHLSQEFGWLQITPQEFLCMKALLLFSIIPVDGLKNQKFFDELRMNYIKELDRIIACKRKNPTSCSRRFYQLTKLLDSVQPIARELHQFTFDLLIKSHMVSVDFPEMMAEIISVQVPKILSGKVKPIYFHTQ
Method in brief: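 Antagonism is read as loss of nucleolar AR-RFP signal relative to DHT, imaged in U2OS cells also carrying GFP-TIF2. Compounds screened at 20 uM final, 0.2% DMSO; primary actives retested in triplicate.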

[6] = target: Nucleoli Translocation, AR (gene 367) (UniProt P10275); assay: UPITT_HCI_U2OS_AR_TIF2_Nucleoli_Agonist: University of Pittsburgh U2OS Androgen Receptor-Transcriptional Intermediary Factor 2 (AR-TIF2) Agonism High Content Imaging Assay for Nucleoli Translocation (AID 2283998)
Method in brief: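 Red-tagged human androgen receptor co-expressed with GFP-tagged TIF2 serves as the binding reporter. Primary testing used 20 uM final (0.2% DMSO); follow-up dose response covered 0.195 to 50 uM final (0.5% DMSO).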

[7] = target: Ratio of Nucleoli Translocation and Cytoplasm, AR (gene 367) (UniProt P10275); assay: UPITT_HCI_U2OS_AR_TIF2_Nucleoli_Cytoplasm_Ratio_Agonist: University of Pittsburgh U2OS Androgen Receptor-Transcriptional Intermediary Factor 2 (AR-TIF2) Agonism High Content Imaging Assay for Ratio of Nucleoli Translocation and Cytoplasm (AID 2284000);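 further: hits raise the red nucleolar to cytoplasm ratio above vehicle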
Chain of Ratio of Nucleoli Translocation and Cytoplasm, AR (gene 367) (P10275 whole entry, looked up): as above
Method in brief: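 Compounds tested at 20 uM final in primary screen (0.2% DMSO) and 0.195-50 uM final in dose-response (0.5% DMSO). Imaging of human U2OS cells bearing RFP-AR and GFP-TIF2; endpoint is nucleoli/cytoplasm red signal ratio, positive direction relative to DMSO.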

[8] = TOX21_TR_RXR_BLA_Antagonist_Followup_viability: Viability Assessment in the Tox21 Thyroid Hormone Receptor beta Retinoid X Receptor alpha (RXRa) Antagonism Beta-lactamase (BLA) Follow-Up Assay (AID 2283979)
Method in brief: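 Follow-up compounds (11 concentrations, triplicate) were incubated 16 h at 37C/5% CO2 with HEK293T RXRa-bla cells seeded at 2,500/well in charcoal-stripped-serum medium. ATP content by CellTiter-Glo luminescence gave viability; curves fitted in both directions against DMSO.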

[9] = target: Ratio of Nucleoli Translocation and Cytoplasm, AR (gene 367) (UniProt P10275); assay: UPITT_HCI_U2OS_AR_TIF2_Nucleoli_Cytoplasm_Ratio_Antagonist: University of Pittsburgh U2OS Androgen Receptor-Transcriptional Intermediary Factor 2 (AR-TIF2) Antagonism High Content Imaging Assay for Ratio of Nucleoli Translocation and Cytoplasm (AID 2283999);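 further: antagonists lower the DHT-driven ratio of nucleolar to cytoplasmic red signal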
Method in brief: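 High-content imaging of red fluorescence ratio, nucleoli versus cytoplasm, in U2OS expressing AR-RFP and TIF2-GFP, fitted relative to DHT. Compounds tested once at 20 uM final, then 0.195 to 50 uM final in serial dilution.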

O=S(=O)(O)c1ccccc1C=Cc1ccc(-c2ccc(C=Cc3ccccc3S(=O)(=O)O)cc2)cc1
AC50 [1]: 100 µM (active)

CC/C=C\C/C=C\C/C=C\CCCCCCCC(=O)O
AC50 [1]: 20.6 µM (active) | outcome [2]: inactive | outcome [3]: inactive

Cc1cc(=O)n(-c2ccccc2)n1C
outcome [2]: inactive | outcome [4]: inactive

O=C(/C=C/C=C/c1ccc2c(c1)OCO2)N1CCCCC1
outcome [2]: inactive

CCCCC/C=C\CCC=O
outcome [5]: inactive | outcome [6]: inactive | outcome [7]: inactive

O=C1CCCCCCCCCCC(=O)OCCO1
outcome [2]: inactive

CCCCC/C=C\C/C=C\CCCCCCCC(=O)OC
AC50 [1]: 21 µM (active)

N=c1ccn2c(n1)O[C@H]1[C@H](O)[C@@H](CO)O[C@H]12
outcome [8]: inactive

CCCc1ccc(OC)cc1
outcome [5]: inactive | outcome [9]: inactive

CC(C)(Oc1ccc(C2CC2(Cl)Cl)cc1)C(=O)O (stereo not given)
outcome [5]: inactive | outcome [6]: inactive | outcome [9]: inactive | outcome [7]: inactive | outcome [2]: inactive | outcome [3]: inactive

CCCCCCCC[N+](C)(CCCCCCCC)CCCCCCCC
AC50 [1]: 70.8 µM (active)

c1ccc2c(c1)ccc1cc3c(ccc4ccccc43)cc12
outcome [2]: inactive | outcome [4]: inactive

CC(C)=CCC[C@H](C)CCO
outcome [5]: inactive | outcome [6]: inactive | outcome [9]: inactive | outcome [7]: inactive

Cn1c([N+](=O)[O-])cnc1COC(N)=O
outcome [2]: inactive

c1cc(N(CC2CO2)CC2CO2)ccc1OCC1CO1 (stereo not given)
outcome [8]: inactive

CC(CC=O)CCCC(C)(C)O (stereo not given)
outcome [5]: inactive | outcome [6]: inactive | outcome [9]: inactive | outcome [7]: inactive

O=Cc1ccc(CO)o1
outcome [2]: inactive

CCCNC(=O)NS(=O)(=O)c1ccc(Cl)cc1
outcome [2]: inactive

CCCCCCCC/C=C\CCCCCCCC(=O)O
AC50 [1]: 74 µM (active) | outcome [2]: inactive | outcome [4]: inactive | outcome [3]: inactive

CC(C)c1ccc2c(C(C)C)cc(C(C)C)c(S(=O)(=O)O)c2c1
outcome [5]: inactive | outcome [7]: inactive

Cc1cccc(N(C)C(=S)Oc2ccc3ccccc3c2)c1
outcome [2]: inactive

CC(=O)OC(C)C
outcome [2]: inactive

COCc1c(C(C)C)nc(C(C)C)c(/C=C/[C@@H](O)C[C@@H](O)CC(=O)O)c1-c1ccc(F)cc1
outcome [8]: inactive

Oc1ccc(Cl)cc1Cc1cc(Cl)ccc1O
AC50 [8]: 5.34 µM (active) | AC50 [1]: 99.8 µM (active) | AC50 [5]: 12.1 µM (active) | AC50 [6]: 1.77 µM (active) | AC50 [9]: 16.3 µM (active) | outcome [7]: inactive | outcome [2]: inactive | outcome [4]: inactive

COc1ccc(C(Cl)=C(c2ccc(OC)cc2)c2ccc(OC)cc2)cc1
outcome [8]: inactive | outcome [2]: inactive
